{
  "source": "ChEMBL document CHEMBL5606460",
  "about": "“ASAP - DENV-2 NS2B-NS3 protease fluorescence single point” (2024)",
  "target": "Genome polyprotein (dengue virus type 2) (UniProt P29990)",
  "key": {"[1]": {"details": "Thailand/16681/1984, Concentration 25.0 uM, Number of replicates 1.0"}},
  "note": "Among all 2,000 compounds or so, about 110 (5.5%) showed an effect of 50% or more. For the sample, strong results were picked, then their nearest neighbours and some compounds at random.",
  "data": [
    {"smiles": "COC(=O)c1csc(Cn2ncc(C3CCNCC3)c2C)n1", "values": [
      {"measurement": "inhibition", "setting": "Thailand/16681/1984, Concentration 49.5 uM, Number of replicates 2.0, Standard deviation 0.7717951129802201 %", "result": -5.62, "unit": "%"},
      {"measurement": "inhibition", "setting": "Thailand/16681/1984, Concentration 99.01 uM, Number of replicates 2.0, Standard deviation 0.8815947340216488 %", "result": -4.23, "unit": "%"},
      {"measurement": "inhibition", "setting": "Thailand/16681/1984, Concentration 198.0 uM, Number of replicates 2.0, Standard deviation 1.4332580373412276 %", "result": -2.98, "unit": "%"}
    ]},
    {"smiles": "O=C(Cc1cnc[nH]1)NC1CCN(C(=O)c2cccc3[nH]ncc23)CC1", "values": [
      {"measurement": "inhibition", "setting": "Thailand/16681/1984, Concentration 49.5 uM, Number of replicates 2.0, Standard deviation 0.5712330544607026 %", "result": -0.001, "unit": "%"},
      {"measurement": "inhibition", "setting": "Thailand/16681/1984, Concentration 99.01 uM, Number of replicates 2.0, Standard deviation 0.88648652906749 %", "result": 0.297, "unit": "%"},
      {"measurement": "inhibition", "setting": "Thailand/16681/1984, Concentration 198.0 uM, Number of replicates 2.0, Standard deviation 1.4162803173835237 %", "result": -0.087, "unit": "%"}
    ]},
    {"smiles": "O=Cc1ccc(N2CCC(C(=O)Nc3n[nH]c4ccc(Br)cc34)CC2)cc1", "values": [
      {"measurement": "inhibition", "setting": "[1]", "result": 10.1, "unit": "%"}
    ]},
    {"smiles": "CCN(CC)S(=O)(=O)c1ccc(NC(=O)C2CCN(c3ccc(C=O)cc3)CC2)cc1", "values": [
      {"measurement": "inhibition", "setting": "[1]", "result": 12.2, "unit": "%"}
    ]},
    {"smiles": "O=C(Nc1cc2c(cc1C1CC1)CNC2)c1cc(F)cc2[nH]ncc12", "values": [
      {"measurement": "inhibition", "setting": "Thailand/16681/1984, Concentration 99.5 uM, Number of replicates 2.0, Standard deviation 0.34945873996674337 %", "result": 63.1, "unit": "%"},
      {"measurement": "inhibition", "setting": "Thailand/16681/1984, Concentration 295.6 uM, Number of replicates 2.0, Standard deviation 0.6526301250248825 %", "result": 85.2, "unit": "%"}
    ]},
    {"smiles": "COc1cc(Cc2c(-c3ccc(F)cc3)noc2C)nc(N2CCNCC2)n1", "values": [
      {"measurement": "inhibition", "setting": "Thailand/16681/1984, Concentration 49.5 uM, Number of replicates 2.0, Standard deviation 0.4285559202279565 %", "result": -0.048, "unit": "%"},
      {"measurement": "inhibition", "setting": "Thailand/16681/1984, Concentration 99.01 uM, Number of replicates 2.0, Standard deviation 0.4007548684992308 %", "result": 1.07, "unit": "%"},
      {"measurement": "inhibition", "setting": "Thailand/16681/1984, Concentration 198.0 uM, Number of replicates 2.0, Standard deviation 0.4757654271085549 %", "result": 6.24, "unit": "%"}
    ]},
    {"smiles": "O=Cc1ccc(N2CCC(C(=O)NCc3c(F)ccc(F)c3F)CC2)cc1", "values": [
      {"measurement": "inhibition", "setting": "[1]", "result": 12.3, "unit": "%"}
    ]},
    {"smiles": "O=Cc1ccc(N2CCC(C(=O)NCCc3ccc(Cl)c(Cl)c3)CC2)cc1", "values": [
      {"measurement": "inhibition", "setting": "[1]", "result": 11.5, "unit": "%"}
    ]},
    {"smiles": "CCN(CC)C1CCN(C(=O)C2CCN(c3ccc(C=O)cc3)CC2)CC1", "values": [
      {"measurement": "inhibition", "setting": "[1]", "result": 12.6, "unit": "%"}
    ]},
    {"smiles": "C[C@@H](NC(=O)c1cc(Cl)ccc1NS(=O)(=O)c1ccc(Oc2ccccc2Cl)cc1)C1COC1", "values": [
      {"measurement": "inhibition", "setting": "Thailand/16681/1984, Concentration 49.5 uM, Number of replicates 2.0, Standard deviation 0.4885797549298071 %", "result": 59.2, "unit": "%"},
      {"measurement": "inhibition", "setting": "Thailand/16681/1984, Concentration 99.01 uM, Number of replicates 2.0, Standard deviation 0.152624190876378 %", "result": 68.4, "unit": "%"},
      {"measurement": "inhibition", "setting": "Thailand/16681/1984, Concentration 198.0 uM, Number of replicates 2.0, Standard deviation 0.02447349481851786 %", "result": 59.2, "unit": "%"}
    ]},
    {"smiles": "C[C@@H](NC(=O)c1cc(Cl)ccc1NS(=O)(=O)c1ccc(Oc2ccccc2Cl)cc1)[C@H]1CCCO1", "values": [
      {"measurement": "inhibition", "setting": "Thailand/16681/1984, Concentration 49.5 uM, Number of replicates 2.0, Standard deviation 0.29635236214386457 %", "result": 82.5, "unit": "%"},
      {"measurement": "inhibition", "setting": "Thailand/16681/1984, Concentration 99.01 uM, Number of replicates 2.0, Standard deviation 0.052507555399236044 %", "result": 84.4, "unit": "%"},
      {"measurement": "inhibition", "setting": "Thailand/16681/1984, Concentration 198.0 uM, Number of replicates 2.0, Standard deviation 0.13838732262418607 %", "result": 80.7, "unit": "%"}
    ]},
    {"smiles": "Cc1cnccc1NC(=O)c1cc(C2CCCC2)n(C)c1C", "values": [
      {"measurement": "inhibition", "setting": "Thailand/16681/1984, Concentration 49.5 uM, Number of replicates 2.0, Standard deviation 1.895573393565592 %", "result": -3.53, "unit": "%"},
      {"measurement": "inhibition", "setting": "Thailand/16681/1984, Concentration 99.01 uM, Number of replicates 2.0, Standard deviation 0.7217418528634704 %", "result": -1.88, "unit": "%"},
      {"measurement": "inhibition", "setting": "Thailand/16681/1984, Concentration 198.0 uM, Number of replicates 2.0, Standard deviation 1.3851925911876457 %", "result": 0.718, "unit": "%"}
    ]},
    {"smiles": "CNC(=O)[C@@H](C)CNS(=O)(=O)c1ccc(Oc2ccccc2Cl)cc1", "values": [
      {"measurement": "inhibition", "setting": "Thailand/16681/1984, Concentration 49.5 uM, Number of replicates 2.0, Standard deviation 0.8337442367954725 %", "result": -0.747, "unit": "%"},
      {"measurement": "inhibition", "setting": "Thailand/16681/1984, Concentration 99.01 uM, Number of replicates 2.0, Standard deviation 0.25212885411314173 %", "result": 0.957, "unit": "%"},
      {"measurement": "inhibition", "setting": "Thailand/16681/1984, Concentration 198.0 uM, Number of replicates 2.0, Standard deviation 0.23111814436827896 %", "result": 2.51, "unit": "%"}
    ]},
    {"smiles": "CCCCCNC(=O)c1cc(Cl)ccc1NS(=O)(=O)c1ccc(Oc2ccccc2Cl)cc1", "values": [
      {"measurement": "inhibition", "setting": "Thailand/16681/1984, Concentration 49.5 uM, Number of replicates 2.0, Standard deviation 0.23227296801747743 %", "result": 78.7, "unit": "%"},
      {"measurement": "inhibition", "setting": "Thailand/16681/1984, Concentration 99.01 uM, Number of replicates 2.0, Standard deviation 0.006678758202430312 %", "result": 76.9, "unit": "%"},
      {"measurement": "inhibition", "setting": "Thailand/16681/1984, Concentration 198.0 uM, Number of replicates 2.0, Standard deviation 0.04271599955318515 %", "result": 65.6, "unit": "%"}
    ]},
    {"smiles": "CC[C@H](C#N)NC(=O)c1cc(Cl)ccc1NS(=O)(=O)c1ccc(Oc2ccccc2Cl)cc1", "values": [
      {"measurement": "inhibition", "setting": "Thailand/16681/1984, Concentration 49.5 uM, Number of replicates 2.0, Standard deviation 0.706613157296788 %", "result": 44.6, "unit": "%"},
      {"measurement": "inhibition", "setting": "Thailand/16681/1984, Concentration 99.01 uM, Number of replicates 2.0, Standard deviation 0.473003628419333 %", "result": 22.1, "unit": "%"},
      {"measurement": "inhibition", "setting": "Thailand/16681/1984, Concentration 198.0 uM, Number of replicates 2.0, Standard deviation 1.2548162043536224 %", "result": 2.91, "unit": "%"}
    ]},
    {"smiles": "C[C@@H](CS(C)(=O)=O)NC(=O)c1cc(Cl)ccc1NS(=O)(=O)c1ccc(Oc2ccccc2Cl)cc1", "values": [
      {"measurement": "inhibition", "setting": "Thailand/16681/1984, Concentration 49.5 uM, Number of replicates 2.0, Standard deviation 0.5989303195749703 %", "result": 51.1, "unit": "%"},
      {"measurement": "inhibition", "setting": "Thailand/16681/1984, Concentration 99.01 uM, Number of replicates 2.0, Standard deviation 0.4213875631597994 %", "result": 57, "unit": "%"},
      {"measurement": "inhibition", "setting": "Thailand/16681/1984, Concentration 198.0 uM, Number of replicates 2.0, Standard deviation 0.24651523106627876 %", "result": 43, "unit": "%"}
    ]},
    {"smiles": "CC(C)CNC(=O)c1cc(Cl)ccc1NS(=O)(=O)c1ccc(Oc2ccccc2Cl)cc1", "values": [
      {"measurement": "inhibition", "setting": "Thailand/16681/1984, Concentration 49.5 uM, Number of replicates 2.0, Standard deviation 0.23411798845789034 %", "result": 89.6, "unit": "%"},
      {"measurement": "inhibition", "setting": "Thailand/16681/1984, Concentration 99.01 uM, Number of replicates 2.0, Standard deviation 0.14645254355523077 %", "result": 88.7, "unit": "%"},
      {"measurement": "inhibition", "setting": "Thailand/16681/1984, Concentration 198.0 uM, Number of replicates 2.0, Standard deviation 0.2542297902177128 %", "result": 84.4, "unit": "%"}
    ]},
    {"smiles": "COC[C@@H](C)CNC(=O)c1cc(Cl)ccc1NS(=O)(=O)c1ccc(Oc2ccccc2Cl)cc1", "values": [
      {"measurement": "inhibition", "setting": "Thailand/16681/1984, Concentration 49.5 uM, Number of replicates 2.0, Standard deviation 0.2816677257730929 %", "result": 82.2, "unit": "%"},
      {"measurement": "inhibition", "setting": "Thailand/16681/1984, Concentration 99.01 uM, Number of replicates 2.0, Standard deviation 0.03025941418209339 %", "result": 83.8, "unit": "%"},
      {"measurement": "inhibition", "setting": "Thailand/16681/1984, Concentration 198.0 uM, Number of replicates 2.0, Standard deviation 0.3452939569842909 %", "result": 76.9, "unit": "%"}
    ]}
  ]
}
